Active and inactive are the calls of the source.
How the values were obtained:
[1] = binders of probe aFSTL3 on microarray, primary screen, stem cell growth factor project, biochemical, small-molecule microarray, fluorescence 635/667 (AID 1064); conditions: higher = more signal;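 further: measures binding of the biotinylated anti-FSTL3 antibody to printed compounds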
[2] = binders from COS7 lysate, DM2A8 probe, primary screen, torsin A project, cell lysate, small-molecule microarray, fluorescence 635/667 (AID 1065); conditions: higher = more signal, COS7 lysate expressing mutant human TOR1A
[3] = binders of probe aFGF2 on microarray, primary screen, stem cell growth factor project, biochemical, small-molecule microarray, fluorescence 635/667 (AID 1067); conditions: higher = more signal;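 further: measures binding of biotinylated aFGF2 protein to printed compounds on slides; z-score merges feature fluorescence and signal-to-noise across triplicate slides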
[4] = binders of probe aFGF10 on microarray, primary screen, stem cell growth factor project, biochemical, small-molecule microarray, fluorescence 635/667 (AID 1071); conditions: higher = more signal;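 further: score merges 667 nm spot intensity and signal to noise from triplicate slides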
[5] = molecular target: Neurogenic locus notch homolog protein 2 (Homo sapiens) (UniProt Q04721); test: Notch2 binders on small-molecule microarrays, primary screen, biochemical, small-molecule microarray, 635 nm fluorescence, stem cell growth factors (AID 1073); conditions: Notch2 binding, higher = more signal
[6] = molecular target: Pro-neuregulin-1, membrane-bound isoform (Homo sapiens) (UniProt Q02297); test: NRG1 binders on small-molecule microarrays, primary screen, psychiatric disease protein project, biochemical, small-molecule microarray, fluorescence 635/667 (AID 1075); conditions: NRG1 binding, 635 nm fluorescence, higher = more signal;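 further: score combines 667 nm spot fluorescence with signal to noise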
[7] = system: Neuregulin-1 EGF-like domain; test: binders of neuregulin-1 EGF-like domain, primary screen, biochemical, small-molecule microarray, 635 nm fluorescence (AID 1081); conditions: small-molecule microarray binding, higher = more signal;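 further: binding of the protein to compounds printed on small-molecule microarray slides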
[8] = FRG1 promoter luciferase signal modulators, primary screen, FRG1 inhibition for FSHD, cell-based, C2C12 myotubes, firefly/Renilla luciferase, luminescence (AID 1084); conditions: higher = more signal, called active from +8 up or from −8 down
[9] = binders of probe aFST on microarray, primary screen, stem cell growth factor project, biochemical, small-molecule microarray, fluorescence 635/667 (AID 1086); conditions: higher = more signal;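 further: score merges 667 nm fluorescence with signal-to-noise of each printed compound spot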
[10] = binders of probe aHhip on microarray, primary screen, stem cell growth factor project, biochemical, small-molecule microarray, fluorescence 635/667 (AID 1087); conditions: higher = more signal;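 further: score merges spot fluorescence at 667nm with spot signal to noise ratio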
[11] = system: PRMT1 (protein arginine N-methyltransferase 1); test: PRMT1 binders on small-molecule microarrays, primary screen, biochemical, small-molecule microarray, 635 nm fluorescence (AID 1088); conditions: small-molecule microarray binding, higher = more signal;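 further: binding of Prmt1 protein to compounds spotted on small-molecule microarray slides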
[12] = yeast growth modulation, basal conditions, primary screen, YJM789 clinical isolate, OD600, 24 h (AID 1089);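 further: growth of clinical yeast isolate S. cerevisiae YJM 789 seeded 1000 cells per well; test concentration not given here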; conditions: S. cerevisiae YJM789 growth, higher = more signal, called active from +8 up or from −8 down
[13] = fission yeast growth modulation, primary screen, strain 972, OD600, 24 h, no modulator (AID 1090);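 further: basal condition with compound alone and no growth modifier present; test concentration not given here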; conditions: S. pombe 972 growth, higher = more signal, called active from +8 up or from −8 down
[14] = S. cerevisiae growth modulation with rapamycin, primary screen, strain BY4716, OD600, 96 h (AID 1091); conditions: higher = more signal, called active from +8 up or from −8 down; further: test concentration not given here
[15] = molecular target: Torsin-1A-interacting protein 2 (Homo sapiens) (UniProt Q8NFQ8); test: LULL1 binders on small-molecule microarray, primary screen, cell lysate, human LULL1 lysate, 635/667 nm fluorescence (AID 1092); conditions: hLULL1 lysate binding, 635 nm fluorescence, higher = more signal;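 further: probe is lysate of COS7 cells overexpressing human LULL1; score merges per-feature 667 nm fluorescence with signal-to-noise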
[16] = E. coli growth modulation, two-sided OD650, primary screen, E. coli filamentation project, strain DRC41, 24 h (AID 1093); conditions: OD650, 24 h, higher = more signal, called active from +8 up or from −8 down;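 further: MC1000 strain lacking acrAB efflux and sulA so SOS filamentation is blocked; test concentration not given here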
[17] = small-molecule microarray binders of probe aLefty2, primary screen, biochemical, biotinylated probe, 635/667 nm fluorescence (AID 1094); conditions: higher = more signal;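 further: score merges spot fluorescence near 667 nm with spot signal-to-noise ratio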
[18] = system: Noggin (protein binding on small-molecule microarray); test: Noggin binders on small-molecule microarray, primary screen, biochemical, 635/667 nm fluorescence (AID 1095); conditions: 635 nm fluorescence, higher = more signal;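 further: score merges 667 nm feature fluorescence with signal to noise over triplicate slides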
[19] = molecular target: Neurogenic locus notch homolog protein 3 (Homo sapiens) (UniProt Q9UM47); test: NOTCH3 binders on small-molecule microarray, primary screen, biochemical, 635/667 nm fluorescence (AID 1096); conditions: NOTCH3 binding, 635 nm fluorescence, higher = more signal
[20] = small-molecule microarray binders of probe aEGFR, primary screen, biochemical, biotinylated probe, 635/667 nm fluorescence (AID 1097); conditions: higher = more signal;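 further: probe is a biotinylated anti-EGFR antibody binding compounds printed on slides; score combines fluorescence near 667 nm and signal to noise of each spot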

Sequence of Pro-neuregulin-1, membrane-bound isoform (Homo sapiens) (Q02297 whole entry, looked up, the tested form may be a part, canonical isoform): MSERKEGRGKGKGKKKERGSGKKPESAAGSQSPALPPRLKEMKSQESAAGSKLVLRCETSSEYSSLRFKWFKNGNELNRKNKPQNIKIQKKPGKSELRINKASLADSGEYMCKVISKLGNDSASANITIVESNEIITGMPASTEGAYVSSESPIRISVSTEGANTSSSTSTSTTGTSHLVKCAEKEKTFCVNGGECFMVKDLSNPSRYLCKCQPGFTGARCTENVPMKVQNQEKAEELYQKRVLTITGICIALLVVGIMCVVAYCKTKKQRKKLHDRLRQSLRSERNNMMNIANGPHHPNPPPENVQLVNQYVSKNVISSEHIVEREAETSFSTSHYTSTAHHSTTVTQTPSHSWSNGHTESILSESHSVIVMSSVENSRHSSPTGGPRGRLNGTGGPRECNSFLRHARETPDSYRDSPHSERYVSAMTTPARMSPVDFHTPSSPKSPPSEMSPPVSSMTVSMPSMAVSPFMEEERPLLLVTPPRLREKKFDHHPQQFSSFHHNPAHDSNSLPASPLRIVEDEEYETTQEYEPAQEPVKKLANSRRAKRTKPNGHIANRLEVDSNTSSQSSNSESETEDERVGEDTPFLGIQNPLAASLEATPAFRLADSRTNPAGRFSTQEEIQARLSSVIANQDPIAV
Sequence of Torsin-1A-interacting protein 2 (Homo sapiens) (Q8NFQ8 whole entry, looked up): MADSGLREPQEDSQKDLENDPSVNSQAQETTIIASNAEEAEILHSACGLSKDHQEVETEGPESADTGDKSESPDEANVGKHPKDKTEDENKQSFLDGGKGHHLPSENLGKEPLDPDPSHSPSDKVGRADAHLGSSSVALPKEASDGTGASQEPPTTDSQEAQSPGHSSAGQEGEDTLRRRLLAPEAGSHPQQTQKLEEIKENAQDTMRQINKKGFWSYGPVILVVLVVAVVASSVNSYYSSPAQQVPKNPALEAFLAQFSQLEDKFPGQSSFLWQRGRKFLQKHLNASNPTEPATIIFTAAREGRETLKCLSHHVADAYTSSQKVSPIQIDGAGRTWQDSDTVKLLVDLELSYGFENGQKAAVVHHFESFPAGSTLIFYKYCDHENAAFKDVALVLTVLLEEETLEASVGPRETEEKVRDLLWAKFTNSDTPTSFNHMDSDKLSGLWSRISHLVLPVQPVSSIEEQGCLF
Sequence of Neurogenic locus notch homolog protein 3 (Homo sapiens) (Q9UM47 whole entry, looked up): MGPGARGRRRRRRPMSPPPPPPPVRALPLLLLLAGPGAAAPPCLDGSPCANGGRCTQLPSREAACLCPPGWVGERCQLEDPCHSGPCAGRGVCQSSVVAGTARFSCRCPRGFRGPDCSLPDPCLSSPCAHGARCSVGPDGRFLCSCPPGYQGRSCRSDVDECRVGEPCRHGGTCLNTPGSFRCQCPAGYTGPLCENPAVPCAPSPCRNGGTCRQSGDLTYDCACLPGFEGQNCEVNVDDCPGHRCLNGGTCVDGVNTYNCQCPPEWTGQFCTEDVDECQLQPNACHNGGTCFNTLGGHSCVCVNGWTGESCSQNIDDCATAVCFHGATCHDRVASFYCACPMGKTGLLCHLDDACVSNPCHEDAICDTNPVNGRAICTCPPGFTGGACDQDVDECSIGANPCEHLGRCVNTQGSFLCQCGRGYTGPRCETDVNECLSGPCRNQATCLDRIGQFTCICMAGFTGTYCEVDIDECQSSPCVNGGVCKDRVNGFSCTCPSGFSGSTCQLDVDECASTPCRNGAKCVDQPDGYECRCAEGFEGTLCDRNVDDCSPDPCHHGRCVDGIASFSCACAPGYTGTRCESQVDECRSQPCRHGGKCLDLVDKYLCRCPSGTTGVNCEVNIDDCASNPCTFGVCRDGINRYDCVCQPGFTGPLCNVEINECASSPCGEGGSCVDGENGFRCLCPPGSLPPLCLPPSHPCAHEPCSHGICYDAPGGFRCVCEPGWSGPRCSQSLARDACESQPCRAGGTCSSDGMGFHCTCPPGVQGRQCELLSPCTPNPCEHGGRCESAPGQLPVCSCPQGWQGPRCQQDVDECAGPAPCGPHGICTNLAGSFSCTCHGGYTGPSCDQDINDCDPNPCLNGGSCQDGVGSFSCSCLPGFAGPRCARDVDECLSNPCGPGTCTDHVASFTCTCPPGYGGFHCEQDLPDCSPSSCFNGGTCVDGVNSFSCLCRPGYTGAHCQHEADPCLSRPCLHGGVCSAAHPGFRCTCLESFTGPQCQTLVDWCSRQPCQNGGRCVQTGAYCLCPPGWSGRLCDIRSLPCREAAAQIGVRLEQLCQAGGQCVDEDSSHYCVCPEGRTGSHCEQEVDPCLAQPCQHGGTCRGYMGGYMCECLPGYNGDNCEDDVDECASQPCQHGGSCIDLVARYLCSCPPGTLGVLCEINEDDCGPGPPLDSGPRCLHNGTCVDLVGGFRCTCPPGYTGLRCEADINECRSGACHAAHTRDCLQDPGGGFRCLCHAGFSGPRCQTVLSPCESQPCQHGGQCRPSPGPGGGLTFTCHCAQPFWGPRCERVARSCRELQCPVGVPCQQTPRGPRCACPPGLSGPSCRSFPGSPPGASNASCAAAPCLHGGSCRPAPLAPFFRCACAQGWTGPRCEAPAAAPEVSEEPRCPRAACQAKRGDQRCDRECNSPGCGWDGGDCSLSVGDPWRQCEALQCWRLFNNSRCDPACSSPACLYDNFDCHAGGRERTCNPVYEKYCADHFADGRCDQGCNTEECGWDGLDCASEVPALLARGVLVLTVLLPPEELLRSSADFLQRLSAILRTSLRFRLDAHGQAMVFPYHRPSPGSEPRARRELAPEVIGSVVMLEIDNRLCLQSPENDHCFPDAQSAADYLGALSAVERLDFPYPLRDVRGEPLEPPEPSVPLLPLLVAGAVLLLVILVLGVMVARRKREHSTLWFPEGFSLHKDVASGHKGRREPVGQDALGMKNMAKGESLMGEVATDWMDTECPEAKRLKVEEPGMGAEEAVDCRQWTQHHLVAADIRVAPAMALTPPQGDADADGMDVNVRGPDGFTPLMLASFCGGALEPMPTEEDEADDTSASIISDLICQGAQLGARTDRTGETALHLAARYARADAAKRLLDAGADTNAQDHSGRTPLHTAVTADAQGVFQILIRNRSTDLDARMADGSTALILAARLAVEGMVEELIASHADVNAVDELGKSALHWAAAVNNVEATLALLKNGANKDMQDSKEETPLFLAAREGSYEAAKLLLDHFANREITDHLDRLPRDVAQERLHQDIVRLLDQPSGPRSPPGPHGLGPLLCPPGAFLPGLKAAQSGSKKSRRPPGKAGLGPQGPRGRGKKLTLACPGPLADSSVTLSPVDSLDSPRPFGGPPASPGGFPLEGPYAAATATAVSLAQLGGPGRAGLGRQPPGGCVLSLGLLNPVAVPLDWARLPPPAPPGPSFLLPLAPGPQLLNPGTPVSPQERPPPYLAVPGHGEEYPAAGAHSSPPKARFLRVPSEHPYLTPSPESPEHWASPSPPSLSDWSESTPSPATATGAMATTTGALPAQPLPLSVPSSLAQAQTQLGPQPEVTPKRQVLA

| SMILES | composite z-score [1] | composite z-score [2] | composite z-score [3] | composite z-score [4] | composite z-score [5] | composite z-score [6] | composite z-score [7] | z-score [8] | composite z-score [9] | composite z-score [10] | composite z-score [11] | z-score [12] | z-score [13] | z-score [14] | composite z-score [15] | z-score [16] | composite z-score [17] | composite z-score [18] | composite z-score [19] | composite z-score [20] |
| --- | --- | --- | --- | --- | --- | --- | --- | --- | --- | --- | --- | --- | --- | --- | --- | --- | --- | --- | --- | --- |
| COc1cccc([C@H]2Oc3ccc(OC)cc3C(=NOC(C)CN3CCCCc4nc(C)c(C)cc43)[C@@H]2O)c1 (stereo not given in full) | 0.161 | -0.0173 | -0.0005 | 0.561 | 0.0879 | 0.996 | 0.632 | -2.06 (inactive) | -0.0285 | 0.0854 | 1.03 | -0.915 (inactive) | -1.19 (inactive) | -1.48 (inactive) | 1.45 | 1.25 (inactive) | 0.0344 | 0.0286 | 0.32 | 0.044 |
| CO[C@H]1COC(=O)[C@@H](Cc2ccccc2)NC(=O)[C@@H](C)COC(=O)CCC[C@@H]1C | -0.388 | 0.433 | -0.0319 | 0.286 | 0.106 | -0.203 | -0.361 | -0.224 (inactive) | 0.23 | -0.0391 | 0.231 | -0.875 (inactive) | -0.301 (inactive) | -0.784 (inactive) | -0.502 | 0.17 (inactive) | -0.185 | 0.304 | -0.0051 | -0.0152 |
| COC(=O)CC=C[C@@H](C)[C@@H](C=NO[C@@H]1O[C@H](COC(C)=O)[C@@H](OC(C)=O)[C@H](OC(C)=O)[C@H]1OC(C)=O)OC | -0.48 | 1.26 | 0.0167 | -0.41 | 1.03 | -0.617 | -1.05 | 0.572 (inactive) | 0.354 | 0.189 | 1.18 | 0.492 (inactive) | 0.146 (inactive) | 0.119 (inactive) | 0.062 | -0.742 (inactive) | -0.0397 | 0.27 | -0.297 | -0.0506 |
| COC(=O)CC=C[C@H](C)[C@@H](OCc1cccc(Br)c1)[C@@H](C)[C@H](OC)C1CCCCC1 | -0.191 | 0.451 | -0.245 | 0.106 | -0.723 | 0.419 | -0.3 | 1.23 (inactive) | -0.118 | 0.0024 | -0.0514 | 0.738 (inactive) | -1.28 (inactive) | 0.99 (inactive) | -0.412 | 0.276 (inactive) | -0.166 | 0.32 | -1 | -0.237 |
| CC[C@@H](c1ccccc1)n1c(=O)n2n(c1=O)[C@H]1[C@H](O)[C@@H]3O[C@@H]3C(=O)[C@H]1CC2 | -0.66 | -0.283 | -0.103 | 0.335 | 0.395 | -0.0023 | -0.088 | 0.327 (inactive) | 0.0182 | 0.0373 | 0.342 | -0.0637 (inactive) | -2.45 (inactive) | -0.0584 (inactive) | 0.396 | 0.473 (inactive) | 0.444 | 0.417 | 0.285 | -0.0431 |
| CCOC(=O)[C@H](CC(C)C)NC(=O)CCC1CC(OC(=O)NCc2cccc3ccccc23)CC2(CCCC(COC(=O)NCc3cccc(C(F)(F)F)c3)O2)O1 (stereo not given in full) | -0.5 | 0.0221 | -0.125 | 0.469 | 0.611 | -0.0419 | 0.0188 | -1.03 (inactive) | -0.262 | 0.0749 | 0.221 | 0.533 (inactive) | 0.171 (inactive) | 0.289 (inactive) | 0.135 | 0.294 (inactive) | -0.251 | 0.582 | 0.359 | -0.137 |
| CC(=O)OC[C@H]1OC(ON=CC[C@@H]2C=C[C@H](OC(C)=O)[C@@H](COC(C)=O)O2)[C@H](OC(C)=O)[C@@H](OC(C)=O)[C@@H]1OC(C)=O (stereo not given in full) | -0.314 | 0.585 | -0.076 | 0.398 | 0.94 | -0.555 | -0.595 | -0.0946 (inactive) | 0.52 | 0.0972 | 1.4 | -0.763 (inactive) | 0.17 (inactive) | -0.64 (inactive) | 0.828 | -0.16 (inactive) | 0.106 | 0.612 | 0.448 | 0.145 |
| C=CC1=C[C@H](O)[C@@H]2O[C@@H]2C12OCCCO2 | -0.0605 | 0.2 | -0.204 | 0.206 | 0.0754 | 0.122 | 0.35 | 0.293 (inactive) | -0.136 | 0.0274 | -0.12 | -0.532 (inactive) | 0.199 (inactive) | -0.138 (inactive) | -0.119 | -0.0339 (inactive) | -0.244 | 0.412 | -0.239 | 0.009 |

From PubChem BioAssay
